PubChem BioAssay (NCI)
Compounds without any hit were thinned out: in the full panel of roughly 83,000, 20% have a hit.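 The test compound was applied at a single concentration to cells in 96-well plates for 48 hours, and percent growth was recorded.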 Calls of active or inactive are those of the source. Rule for the calls: active = growth percent below 10; inactive = the rest.

Tests used:
Test in all cases: NCI-60 one-dose screen, 48 h (100 = growth as untreated, 0 = no growth, -100 = all killed)
SK-MEL-2 melanoma = test system: SK-MEL-2 melanoma
EKVX NSCLC = test system: EKVX NSCLC
SN12C renal = conditions: 10 µM unless noted
UO-31 renal = test system: UO-31 renal
TK-10 renal = test system: TK-10 renal
ACHN renal = test system: ACHN renal
CAKI-1 renal = test system: CAKI-1 renal
A498 renal = test system: A498 renal
CCRF-CEM leukemia = test system: CCRF-CEM leukemia
MOLT-4 leukemia = conditions: 10 µM unless noted

Measured: growth

COc1ccc2[nH]c(O)c(N=Nc3nc(-c4ccc(C#N)cc4)cs3)c2c1
inactive: SK-MEL-2 melanoma; 10 µM unless noted 95.8% | EKVX NSCLC; 10 µM unless noted 63.9% | SN12C renal 20.3% | UO-31 renal; 10 µM unless noted 18.3% | TK-10 renal; 10 µM unless noted 55.3% | ACHN renal; 10 µM unless noted 22.2% | CAKI-1 renal; 10 µM unless noted 35.4% | A498 renal; 10 µM unless noted 13.2% | CCRF-CEM leukemia; 10 µM unless noted 86.4% | MOLT-4 leukemia 84.2%

C[C@@H]1[C@H]2C[C@@H](C[C@H]1NCc1nc3ccccc3n1C1CCCCCC1)C2(C)C
inactive: SK-MEL-2 melanoma; 10 µM unless noted 70.6% | EKVX NSCLC; 10 µM unless noted 68.3% | SN12C renal 39.8% | UO-31 renal; 10 µM unless noted 44.4% | TK-10 renal; 10 µM unless noted 90.8% | ACHN renal; 10 µM unless noted 59.5% | CAKI-1 renal; 10 µM unless noted 55.5% | A498 renal; 10 µM unless noted 88.9% | CCRF-CEM leukemia; 10 µM unless noted 58% | MOLT-4 leukemia 33.6%

CC/C(=C(\c1ccc(O)cc1)c1ccc(OCCN(C)C(=O)CCOCCNC(=O)c2ccc3c(c2)CN([C@@H]2CCC(=O)NC2=O)C3=O)cc1)c1ccccc1
inactive: SK-MEL-2 melanoma; 1 µM 103% | SK-MEL-2 melanoma; 10 µM 101% | EKVX NSCLC; 1 µM 100% | EKVX NSCLC; 10 µM 89.1% | UO-31 renal; 1 µM 91.9% | UO-31 renal; 10 µM 89.9% | TK-10 renal; 1 µM 99% | TK-10 renal; 10 µM 88.5% | ACHN renal; 1 µM 103% | ACHN renal; 10 µM 106% | CAKI-1 renal; 1 µM 101% | CAKI-1 renal; 10 µM 94.5% | A498 renal; 1 µM 93.3% | A498 renal; 10 µM 89.6% | CCRF-CEM leukemia; 1 µM 24.5% | CCRF-CEM leukemia; 10 µM 26.1%

CN(C)c1ccc(/C=C/c2n(Cc3ccc4ccccc4c3)c3ccccc3[n+]2Cc2ccc3ccccc3c2)cc1
active: SK-MEL-2 melanoma; 10 µM unless noted -70.8% | EKVX NSCLC; 10 µM unless noted -95.8% | SN12C renal -80.5% | UO-31 renal; 10 µM unless noted -91.9% | TK-10 renal; 10 µM unless noted -81.1% | ACHN renal; 10 µM unless noted -97.6% | CAKI-1 renal; 10 µM unless noted -95.9% | A498 renal; 10 µM unless noted -82.1% | CCRF-CEM leukemia; 10 µM unless noted -48.5% | MOLT-4 leukemia -38.1%

N/C(=N\c1nc2ccccc2s1)NC(=O)Nc1ccccc1F
active: CCRF-CEM leukemia; 10 µM unless noted 5.96%
inactive: SK-MEL-2 melanoma; 10 µM unless noted 11% | EKVX NSCLC; 10 µM unless noted 37% | SN12C renal 26.4% | UO-31 renal; 10 µM unless noted 34.3% | TK-10 renal; 10 µM unless noted 38.4% | ACHN renal; 10 µM unless noted 47.8% | CAKI-1 renal; 10 µM unless noted 18.6% | A498 renal; 10 µM unless noted 78.4% | MOLT-4 leukemia 21.1%

COc1ccc(NC2=C(I)C(=O)C(C)=C(C)C2=O)cc1
inactive: SK-MEL-2 melanoma; 10 µM unless noted 56.9% | EKVX NSCLC; 10 µM unless noted 25% | SN12C renal 17% | UO-31 renal; 10 µM unless noted 46.1% | TK-10 renal; 10 µM unless noted 155% | ACHN renal; 10 µM unless noted 30.4% | CAKI-1 renal; 10 µM unless noted 29.1% | A498 renal; 10 µM unless noted 113%
active: CCRF-CEM leukemia; 10 µM unless noted -11.1% | MOLT-4 leukemia -6.32%

COc1ccc2ccccc2c1/C=C1\SC(=Nc2ccc(O)cc2)NC1=O
active: SN12C renal 6.03% | CAKI-1 renal; 10 µM unless noted 9.94% | CCRF-CEM leukemia; 10 µM unless noted 2.89% | MOLT-4 leukemia 9.45%
inactive: SK-MEL-2 melanoma; 10 µM unless noted 27.1% | EKVX NSCLC; 10 µM unless noted 15.8% | UO-31 renal; 10 µM unless noted 17.7% | TK-10 renal; 10 µM unless noted 36.9% | ACHN renal; 10 µM unless noted 17% | A498 renal; 10 µM unless noted 93.5%

COc1cc(NC(=O)CSc2nnc(-c3ccc(-c4nc5ccc(Cl)cc5[nH]4)cc3)o2)cc(OC)c1OC
inactive: SK-MEL-2 melanoma; 10 µM unless noted 40.3% | EKVX NSCLC; 10 µM unless noted 81.1% | SN12C renal 46.6% | UO-31 renal; 10 µM unless noted 64% | TK-10 renal; 10 µM unless noted 93.9% | ACHN renal; 10 µM unless noted 74.9% | CAKI-1 renal; 10 µM unless noted 68.3% | A498 renal; 10 µM unless noted 137% | CCRF-CEM leukemia; 10 µM unless noted 15% | MOLT-4 leukemia 34.2%

O=C(Nc1ccc(Cl)c(C(F)(F)F)c1)N1CCN(c2cc(-c3cn(-c4ccccc4)nc3-c3cccc(O)c3)ccn2)CC1
inactive: A498 renal; 10 µM unless noted 38.9%
active: SK-MEL-2 melanoma; 10 µM unless noted -66.9% | EKVX NSCLC; 10 µM unless noted -0.99% | SN12C renal 4.12% | UO-31 renal; 10 µM unless noted 5.37% | TK-10 renal; 10 µM unless noted 8.9% | ACHN renal; 10 µM unless noted 3.14% | CAKI-1 renal; 10 µM unless noted 9.06% | CCRF-CEM leukemia; 10 µM unless noted 0.607% | MOLT-4 leukemia 1.52%

O=CNc1ccc(-n2cnc3cc(-c4ccc(O)cc4)ccc32)cc1
inactive: SK-MEL-2 melanoma; 10 µM unless noted 115% | EKVX NSCLC; 10 µM unless noted 106% | SN12C renal 71.7% | UO-31 renal; 10 µM unless noted 61% | TK-10 renal; 10 µM unless noted 108% | ACHN renal; 10 µM unless noted 65.4% | CAKI-1 renal; 10 µM unless noted 87.3% | A498 renal; 10 µM unless noted 135% | CCRF-CEM leukemia; 10 µM unless noted 76.4% | MOLT-4 leukemia 77.3%

O=C(c1cc2cc(OCCCN3CCC3)ccc2[nH]1)N1C[C@@H](CCl)c2c1cc(OCc1ccccc1)c1ccccc21
active: SK-MEL-2 melanoma; 10 µM unless noted -93.4% | EKVX NSCLC; 10 µM unless noted -46% | SN12C renal -40.1% | UO-31 renal; 10 µM unless noted -84.6% | TK-10 renal; 10 µM unless noted -3.9% | ACHN renal; 10 µM unless noted -96.8% | CAKI-1 renal; 10 µM unless noted -84.6% | A498 renal; 10 µM unless noted -25.3% | CCRF-CEM leukemia; 10 µM unless noted -18.2% | MOLT-4 leukemia -15.4%

CCN1C(=O)N(CC)C2NNC(Sc3c(C(=O)O)c4ccccc4n(CCC(C)C)c3=O)=NC21 (stereo unspecified)
active: CCRF-CEM leukemia; 10 µM unless noted 7.16% | MOLT-4 leukemia 3.81%
inactive: SK-MEL-2 melanoma; 10 µM unless noted 22.3% | EKVX NSCLC; 10 µM unless noted 20.8% | SN12C renal 16.3% | UO-31 renal; 10 µM unless noted 28.1% | TK-10 renal; 10 µM unless noted 62.1% | ACHN renal; 10 µM unless noted 24% | CAKI-1 renal; 10 µM unless noted 38.9% | A498 renal; 10 µM unless noted 76.4%

Fc1ccccc1CNc1nc(SCCN2CCOCC2)nc2c1cnn2CC(Cl)c1ccc(Br)cc1 (stereo unspecified)
active: UO-31 renal; 10 µM unless noted -6.44% | MOLT-4 leukemia -25.2%
inactive: SK-MEL-2 melanoma; 10 µM unless noted 31.1% | EKVX NSCLC; 10 µM unless noted 49% | SN12C renal 53.2% | TK-10 renal; 10 µM unless noted 58.9% | ACHN renal; 10 µM unless noted 25.1% | CAKI-1 renal; 10 µM unless noted 27% | A498 renal; 10 µM unless noted 53.8% | CCRF-CEM leukemia; 10 µM unless noted 22.4%
